The record followed here is PubChem BioAssay (NCATS).

Inconclusive results are not listed. Unmarked numbers belong to inactive results. The source made the active and inactive calls. The call rests on the fitted dose curve; in most records, active means well fitted inhibition curve with a large enough effect; inconclusive means small, poorly fitted or top-dose-only effect; inactive means flat fitted curve, though single readings scatter.

What all share (assay): Cytotoxic Profiling of Annotated Libraries Using Quantitative High-Throughput Screening (AID 1296008); further: nearly all actives have a fitted effect of over 60% in size
Settings in all cases: Five cell lines viability, CellTiter-Glo ATP luminescence, 48-72 h; max response: stronger effect = lower value

Assay [1] concerns CRL-7250. The gist of the method: (§1)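 Cytotoxicity was measured as CellTiter-Glo ATP luminescence, read after 10 min at room temperature. Compound treatment of the cells lasted 48 or 72 hr at 37 degrees Celsius in a qHTS format.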
Assay [2] deals with HEK293. The gist of the method: as §1
For assay [3], the system named is HaCat. The gist of the method:
as §1

Assay [4] deals with KB-3-1. An outline of the steps:
as §1

Assay [5] deals with NIH3T3. The gist of the method:
as §1
On the % scale 0 is the no-effect control and ±100 the full control effect; potency means the concentration at half of the fitted maximal effect.

For the compound `C[C@@H]1O[C@@H](O[C@H]2[C@@H](OC(=O)[C@]34CCC(C)(C)CC3C3=CCC5[C@@]6(C)C[C@H](O)[C@H](O[C@@H]7O[C@H](C(=O)O)[C@@H](O)[C@H](O)[C@H]7O)[C@@](C)(C(=O)O)C6CC[C@@]5(C)[C@]3(C)CC4)OC[C@H](O)[C@@H]2O)[C@H](O)[C@H](O)[C@H]1O[C@@H]1OC[C@@H](O)[C@H](O)[C@H]1O` (stereo not given in full), the max response in assay [1] is -0.804%; in assay [2], -1.89%; in assay [3] it was -1.2%; in assay [5], -0.698%. Also, in assay [4], the compound was classed as inactive.
For the compound `COc1cc(OC)c(/C=C/S(=O)(=O)Cc2ccc(OC)c(NCC(=O)O)c2)c(OC)c1`, the Potency was 231 nM (active) in assay [1], 58 nM (active) in assay [2], 206 nM (active) in assay [4] and 146 nM (active) in assay [5]. Also, the call in assay [3] was inactive.
`C=C[C@H]1[C@H](O[C@@H]2O[C@H](CO)[C@@H](O)[C@H](O)[C@H]2O)OC=C(C(=O)OC)[C@H]1C[C@@H]1c2cc(O)c(O)cc2CCN1C(C)=O`: the max response in assay [1] was -23.5%; in assay [2], 2.33%; in assay [3], 3.48%; in assay [4], -1.92%; in assay [5], -10.7%.
As to `CC1=CC(=O)C2(OC3OC(C)C(O)C(OC(=O)/C=C/c4ccccc4)C3O)C=COC(OC3OC(CO)C(O)C(O)C3O)C12` (stereo not given), the max response is -3.56% in assay [1]; -0.0394% in assay [2]; 2.65% in assay [3]; 7.12% in assay [4]; 3.5% in assay [5].
Consider `CCC(O)C(C)C1CCC(C(C)C(=O)O)O1` (stereo not given), for which the result in assay [1] and in assay [4] was inactive. Further, the max response in assay [2] was -7.28%; in assay [3] it was 3.27%; in assay [5], 2.92%.
For `CC(Nc1ncnc2nc[nH]c12)c1cc2cccc(Cl)c2c(=O)n1-c1ccccc1` (stereo not given), the max response was -7.8% in assay [1] and -11.3% in assay [4]. Further, the Potency in assay [2] was 18400 nM (active); in assay [3], 20600 nM (active); in assay [5], 13000 nM (active).
For `C=C1[C@H](OC(C)=O)[C@H]2[C@@H](OC(C)=O)[C@](C)(OC(C)=O)C[C@]2(OC(C)=O)C(=O)[C@H](C)/C=C/C(C)(C)C(=O)[C@H](OC(=O)C(C)CC)[C@H]1OC(C)=O` (stereo not given in full), the max response in assay [1] was -1.41%; in assay [2], 1.43%; in assay [3] it was -2.99%; in assay [5], -13.5%. Moreover, the result in assay [4] was inactive.
`Cc1cc(N2CCN([C@@H]3CN[C@H](C(=O)N4CCSC4)C3)CC2)n(-c2ccccc2)n1`: the max response in assay [1] was -17.8%; in assay [2], -23.9%; in assay [3] it was -10.6%; in assay [4], -12.3%; in assay [5], -22.8%.
On to `O=S(=O)(NC1CCC(c2cc(F)ccc2F)(S(=O)(=O)c2ccc(Cl)cc2)CC1)C(F)(F)F` (stereo not given), for which, in assay [1], the compound was called inactive. In addition, the max response in assay [2] was -4.12%; in assay [3], -23.1%; in assay [4], 5.9%; in assay [5], -17.1%.
Turning to `C=C(C)C1CC[C@]2(C(=O)O)CC[C@]3(C(=O)O)[C@H](CCC4[C@@]5(C)CC[C@H](O)C(C)(C)C5CC[C@]43C)C12` (stereo not given in full), the max response in assay [1] was -0.813%; in assay [2], -5.51%; in assay [3], -4.71%; in assay [4], -4.13%; in assay [5], -12.2%.
The like results for `NC1CCCCN(c2c(F)cc3c(=O)c(C(=O)O)cn(C4CC4)c3c2Cl)C1` (stereo not given) were, in that order, 3.42%, -12.1%, 0.186%, -4.74% and 1.34%.
Turning to `CC(Oc1ccc2[nH]nc(/C=C/c3cnn(CCO)c3)c2c1)c1c(Cl)cncc1Cl` (stereo not given), the Potency in assay [1] was 1460 nM (active); in assay [2], 2910 nM (active); in assay [3], 2060 nM (active); in assay [4] it was 291 nM (active); in assay [5], 517 nM (active).
`C=C1CN(Cc2ccc(C(=O)Nc3ccccc3N)cc2)C(=O)c2ccccc21`: the Potency in assay [1] is 2060 nM (active); in assay [2], 1460 nM (active); in assay [3], 5800 nM (active); in assay [4] it was 1840 nM (active); in assay [5], 3660 nM (active).
As to `C[C@@H]1CN(Cc2ncccn2)C[C@H]1c1nc2c(cnn2C2CCOCC2)c(=O)[nH]1`, the max response was 1.7% in assay [1]; -4.3% in assay [2]; 0.321% in assay [3]; -1.41% in assay [4]; -4.05% in assay [5].
The matching figures for `O=C(/C=C\c1ccc(O)cc1)N[C@@H](Cc1ccc(O)cc1)C(=O)O`: -7.69%, 1.95%, -12.4%, 1.07% and -0.22%.
Consider `CC1(C)CC[C@]2(C(=O)O[C@@H]3O[C@H](CO)[C@@H](O)[C@H](O)[C@H]3O)CC[C@]3(C)C(=CCC4[C@@]5(C)C[C@@H](O)[C@H](O)C(C)(C)C5CC[C@]43C)C2[C@@H]1O` (stereo not given in full), for which the max response in assay [1] is 0.543%; in assay [2] it was 0.957%; in assay [3], 2.98%; in assay [5], -3.15%. Moreover, the outcome in assay [4] was inactive.
As for `C=C(CO[C@@H]1O[C@H](CO[C@@H]2OC[C@](O)(CO)[C@H]2O)[C@@H](O)[C@H](O)[C@H]1O)C1Cc2cc(C(C)=O)ccc2O1` (stereo not given in full), the max response is -1.55% in assay [1]; -4.65% in assay [2]; -0.415% in assay [3]; 7.61% in assay [4]; 3.36% in assay [5].
As to `CC(C)(F)C[C@@H](N[C@@H](c1ccc(-c2ccc(S(C)(=O)=O)cc2)cc1)C(F)(F)F)C(=O)NC1(C#N)CC1`, the max response in assay [1] was 0.789%; in assay [2], -10.4%; in assay [3], -33%; in assay [5], -4.72%. The outcome in assay [4] was inactive.
With `CN1CCN(C2CCC(n3cc(-c4ccc(Oc5ccccc5)cc4)c4c(N)ncnc43)CC2)CC1` (stereo not given), the Potency is 5800 nM (active) in assay [1]; 18400 nM (active) in assay [2]; 1030 nM (active) in assay [3]; 20600 nM (active) in assay [4]; 326 nM (active) in assay [5].
`C[C@@H]1CC[C@]2(C(=O)O)CC[C@]3(C)C(=CCC4[C@@]5(C)C[C@@H](O)[C@H](O)[C@@](C)(CO)C5CC[C@]43C)C2[C@]1(C)O` (stereo not given in full): the max response was -3.26% in assay [1]; -12.2% in assay [2]; 4.14% in assay [3]; 2.17% in assay [4]; -6.81% in assay [5].
